# Bioassay records deposited in PubChem BioAssay by several laboratories.
# Calb FLC – C. albicans growth inhibition with fluconazole, primary screen, CaCi-2 strain, Alamar Blue fluorescence; C. albicans CaCi-2 (fluconazole-resistant clinical isolate) + fluconazole, 48 h; growth inhibition, % (no concentration beside the values); hit rate 0.57% among 300,000;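 active = growth inhibition above about 58% in most replicates, limit read from the data, passing the limit was not always enough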;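 note: all wells also contain fluconazole at 8 µg/ml as a sub-toxic cotreatment; 0% = median of DMSO wells and 100% = median of geldanamycin control wells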
# HIF activator – HIF pathway transcriptional activators, primary screen, cell-based, U2OS HRE-luciferase, luminescence; U2OS HRE-luciferase reporter; normalized: DMSO 0%, desferrioxamine 100%; activation, % at 7.5 µM (by protocol); hit rate 0.32% among 300,000; AID 1910, 2009;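 active = mean activation of at least 10% of the iron chelator positive control signal, with at least half of replicates also reaching 10%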
# TNF necrop inh – inhibitors of TNF-alpha triggered necroptosis, primary screen, cell-based, Jurkat FADD-/-, single concentration. Jurkat FADD-/- TNF necroptosis rescue, ATP luminescence, 24 h; 0 = TNF only, 100 = no-TNF cells. activation (protection from cell death), % at 10 µM. hit rate 0.068% among 220,000. AID 463075, 2010;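 active = activation, meaning protection from cell death, of at least 50% relative to plate controls; inactive = activation below 50%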;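 note: necroptosis triggered by 40 ng/mL TNF-alpha added together with compound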
# L929 necroptosis – inhibitors of zVAD-triggered necroptosis, primary screen, L929 cells. L929 zVAD necroptosis rescue, ATP luminescence, 24 h; with zVAD 60 µM. viability rescue, % at 10 µM. hit rate 0.38% among 220,000;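 active = activation, scaled between plate controls, above about 75%, limit read from the data; inactive = activation under that limit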;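 note: 0% = zVAD with DMSO and 100% = DMSO alone without zVAD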
# * = called active by the depositor; x = not tested or not shown. A selection: hits, their analogues and other compounds. The true share with any hit is near 1.1%.
SMILES,Calb FLC,HIF activator,TNF necrop inh,L929 necroptosis
C=CCSc1nc2c(c(-c3ccsc3)c1C#N)CN(C)CC2,-3,0,-2,-2
C[C@@H]1C[C@H]2OC(=O)C3(CO3)[C@H]2[C@H](O)[C@]2(C)C(=O)C3OC3[C@@H]12 (some centres not stated),16,2,-19,0
Oc1c(Br)cc(Br)cc1Oc1ccc(Br)cc1Br,87*,0,1,1
Cc1nc2c(c(=O)[nH]1)C(c1ccccc1Cl)c1c(c3ccccc3oc1=O)O2 (configuration not stated),2,0,1,0
CN(C)c1ccc([P+](=O)c2ccc(N(C)C)cc2)cc1,62*,0,0,3
CC(C)[C@H]1C(=O)O[C@H](C(C)C)C(=O)N(C)[C@@H](C(C)C)C(=O)O[C@H](C(C)C)C(=O)N(C)[C@@H](C(C)C)C(=O)O[C@H](C(C)C)C(=O)N1C,88*,0,-10,10
C=C1C(=O)O[C@@H]2C[C@@H](C)[C@@H]3C=CC(=O)[C@@]3(C)[C@@H](O)[C@H]12,x,-4,53*,94*
CC[n+]1c(/C=C/N(C)c2ccccc2)sc2ccc(Cl)cc21,106*,x,-13,0
O=C1NC(=O)N(Cc2ccco2)C(=O)/C1=C\c1cccn1CCOc1ccc(Cl)cc1,-8,0,1,0
COc1ccccc1C1CC2CCC(C1OC(C)=O)N2Cc1ccccc1 (configuration not stated),-3,-19,x,x
Clc1ccc(C[n+]2c(-c3ccccc3)cc(-c3ccccc3)cc2-c2ccccc2)cc1,1,2,x,x
COC(=O)C1=C(c2ccc(S(C)(=O)=O)cc2)C[C@@H]2CC[C@H]1N2C(=O)NCCNC(C)=O,6,-1,x,x
COc1ccc(OC)c(NC2=NCCCS2)c1,-8,37*,0,0
CN(C)c1cc[n+](CC(O)C[n+]2ccc(N(C)C)cc2)cc1,3,-1,x,x
CN(C)c1ccc(/C=C/c2cc[n+](C)c3ccccc23)cc1,x,x,-6,-1
COc1ccc(OC)c(NC2=NCCS2)c1,-3,-1,-1,-1
c1ccc(-c2ccc(-c3n(-c4ccccn4)c4ccccc4[n+]3-c3ccccn3)cc2)cc1,-1,0,0,0
Oc1ccc(/C=N/NP(=S)(c2ccccc2)c2ccccc2)c(O)c1O,104*,0,-6,0
CCn1c(NN=O)nc2ccccc21,80*,5,-10,3
Cc1ccc(-c2cc(-c3ccccc3)cc(-c3ccccc3)[n+]2-c2ccccc2C(=O)O)cc1,96*,0,x,x
CC(C)Cc1nnc(NC(=O)CCC(=O)N2CCC3(CC2)OCCO3)s1,-7,21*,1,0
CCOc1cccc(CNCCc2c(C)[nH]c3ccc(OC(F)(F)F)cc23)c1O,58,-30,x,x
CC[n+]1c(/C=C/C=C/c2ccc(N(C)C)cc2)sc2ccccc21,102*,0,-27,4
CCOc1ccc(-c2cc(C)[n+](CCc3ccc(OC)c(OC)c3)c(-c3ccc(OCC)cc3)c2)cc1,64,2,x,x
COc1ccc(Cn2c(O)c(/C=N/NC(=O)c3ccccc3)c(=O)[nH]c2=O)cc1,81*,0,1,1
SMILES,Calb FLC,HIF activator,TNF necrop inh,L929 necroptosis
C[C@]12CCC3[C@@H](CC[C@H]4C[C@@H](O)CC[C@]34C)C1CCC2=O (some centres not stated),80*,1,x,x
CCOc1ccc(-c2cc(C)[n+](CCO)c(-c3ccc(OCC)cc3)c2)cc1,92*,0,-1,1
Cc1cccc(OCCn2cccc2/C=C2/C(=O)NC(=O)N(Cc3ccco3)C2=O)c1,-4,592*,1,-1
COc1ccc(-n2c(CNCCc3ccc(C)cc3)nc3ccccc3c2=O)cc1,-1,1,x,x
C[C@]12CC[C@@H](O)C[C@H]1CC[C@@H]1[C@@H]2CC[C@]2(C)C(=O)CC[C@@H]12,-4,0,x,x
CN(C)c1ccc(/C=C/C=C/c2sc3ccccc3[n+]2C)cc1,98*,0,-19,-1
S=C1CN=C(c2ccccc2)c2cc(Cl)ccc2N1,-9,-23,0,0
CCCCCn1cc(C(=O)C(=O)N2CCOCC2)c2ccccc21,-5,0,x,x
O=C1C2CCCN2C(c2ccccc2)N1c1ccccn1 (configuration not stated),63*,0,-1,-1
Cc1cc(-c2ccccc2)cc(-c2ccccc2)[n+]1CCc1ccccc1,97*,1,x,x
